Source: PubChem BioAssay (EPA / NIEHS)
Where “and” joins values, the source holds several entries; their conditions need not be identical. Identical values can stand only once. The source holds several records for some structures; these can differ, active in one and inactive in another. Calls of active or inactive are those of the source. How the source made its calls: active means hit-call score of the fitted dose curve at least 0.9, where 1 is the maximum; inactive means score below 0.9.

The molecules below were run on Interleukin-1 alpha (IL1a), IL1A (gene 3552) (assay: BSK_BE3C_IL1a: BioMAP Diversity Plus: BE3C Assay for Interleukin-1 alpha (IL1a) Biomarker Activity (AID 2283016)). Settings: primary human bronchial epithelial cells; actives raise or lower the signal.
Procedure: BSK_BE3C is a cell-based, multiplexed-readout assay that uses bronchial epithelial cell, a human lung primary cell, with measurements taken at 24 hours after chemical dosing in a 96-well plate.BSK_BE3C_IL1a is an assay component measured in the BSK_BE3C assay. It measures IL-1a antibody related to regulation of gene expression using ELISA technology.Data from the assay component BSK_BE3C_IL1a was analyzed into 1 assay endpoint. This assay endpoint, BSK_BE3C_IL1a, was analyzed with bidirectional fitting relative to DMSO as the negative control and baseline of activity. Using a type of binding reporter, gain or loss-of-signal activity can be used to understand changes in the signaling as they relate to the gene IL1A. Furthermore, this assay endpoint can be referred to as a primary readout, because this assay has produced multiple assay endpoints where this one serves a signaling function. To generalize the intended target to other relatable targets, this assay endpoint is annotated to the cytokine intended target family, where the subfamily is interleukins.
The levels of cell surface (or secreted, indicated by the prefix "s") biomarker endpoints were measured by ELISA. Overt cytotoxicity to cells in confluent adherent cultures (all systems other than the BT system) was assessed by measuring total protein levels using sulforhodamine B (SRB) staining in parallel cultures at the time of biomarker measurements, indicated as SRB endpoints. For proliferation assays for adherent cell types, individual cell types are cultured at sub-confluence and relative cell numbers quantified by SRB staining at time points optimized for each system (48 h: 3C and CASM3C systems; 72 h: BT and HDF3CGF systems; 96 h: SAg system). SRB was performed by staining cells with 0.1% SRB after fixation with 10% TCA and reading wells at 560 nm.Viability and proliferation of PBMC (T cells) was quantified by Alamar Blue reduction for the SAg and BT systems. For PBMC viability (referred to as PBMC Cytotoxicity within the assay endpoint names), cells were plated (75,000/well in a 96-well plate) and then chemical samples added for 1 h before addition of activators, SEB and TSST-1 (20 ng/mL final concentration each). Cells were incubated for 90 h. Then, Alamar Blue (20 uL/well) (Invitrogen, Cat DAL1100) was added for 6 h, and the plates were read with a fluorescence microplate reader at 546/580 nm (excitation/emission). For PBMC proliferation, cells were plated and activated as above but incubated for only 16 h prior to addition of Alamar Blue. Plates were read after 6 h.

Compound	outcome	AC50
O[Si](c1ccccc1)(c1ccccc1)c1ccccc1	inactive	
FC(F)(F)C(F)(F)C(F)(F)C(F)(F)CCI	inactive	
NC(=O)C(F)(F)C(F)(F)C(F)(F)C(F)(F)F	inactive	
CO[Si](OC)(c1ccccc1)c1ccccc1	inactive	
OCC(F)(F)C(F)(F)C(F)(F)C(F)F	inactive	
N=C(N)C(F)(F)C(F)(F)C(F)(F)C(F)(F)C(F)(F)C(F)(F)C(F)(F)F	inactive	
FC(F)(F)C(F)(F)C(F)(F)C(F)(F)C(F)(F)CCI	inactive	
O=C(O)C(F)(OC(F)(F)C(F)(OC(F)(F)C(F)(F)C(F)(F)F)C(F)(F)F)C(F)(F)F (stereo not given)	inactive	
C=C(C)C(=O)OCC(F)(F)C(F)(F)C(F)(F)F	inactive	
C=CC/C=C/C/C=C/C/C=C/C	inactive	
C=C(C)C(=O)OCC(F)(F)C(F)(F)C(F)(F)C(F)(F)C(F)(F)C(F)(F)C(F)(F)F	inactive	
C=C(C)C(=O)OCCC(F)(F)C(F)(F)C(F)(F)C(F)(F)C(F)(C(F)(F)F)C(F)(F)F	inactive	
CCCCNc1ccccc1	inactive	
CCCCOCCOCCOC(=O)CCCCC(=O)OCCOCCOCCCC	inactive	
CCCCCCC(C)OC(=O)CCCCC(=O)OC(C)CCCCCC (stereo not given)	inactive	
FC(F)(F)C(F)(F)C(F)(F)C(F)(F)C(F)(F)C(F)(F)C(F)(F)Br	inactive	
CS(C)(=O)=O	inactive	
O=C(O)C(F)(F)C(F)(F)C(F)(F)C(F)(F)F	inactive	
C=CC(=O)OCC(F)(F)C(F)(F)C(F)(F)C(F)(F)C(F)(F)C(F)(F)C(F)(F)F	inactive	
Cc1ccc(S(=O)(=O)OCC(F)(F)C(F)(F)C(F)(F)C(F)(F)C(F)(F)C(F)F)cc1	inactive	44.8 µM (active)

Compound	outcome	AC50
CCCCCCOC(=O)c1ccccc1O	inactive	
FC(F)(F)C(F)(F)C(F)(F)N(C(F)(F)C(F)(F)C(F)(F)F)C(F)(F)C(F)(F)C(F)(F)F	inactive	
C#C[C@]1(O)CC[C@H]2[C@@H]3CCc4cc(OC)ccc4[C@H]3CC[C@@]21C		0.998 µM (active)
FC(F)(I)C(F)(F)C(F)(F)C(F)(F)I		47.5 µM (active) and 46 µM (active) and 45 µM (active)
O=C(O)C(F)(F)C(F)(F)OC(F)(F)F	inactive	
OCCCC(F)(F)C(F)(F)C(F)(F)C(F)(F)C(F)(F)C(F)(F)C(F)(F)F		44.1 µM (active) and 47.9 µM (active)
FC(F)(Br)C(F)(F)C(F)(F)C(F)(F)C(F)(F)C(F)(F)Br	inactive	
FC(F)(F)C(F)(F)C(F)(F)CI	inactive	
FC(F)(F)C(F)(F)C(F)(F)C(F)(F)C(F)(F)C(F)(F)C(F)(F)C(F)(F)F	inactive	
O=C(O)C(F)(F)C(F)(F)C(F)(F)C(F)(F)C(F)(F)C(F)(F)C(F)(F)C(F)(F)Cl		25.1 µM (active) and 23.6 µM (active)
O=C(O)C(F)(F)C(F)(F)C(F)(F)F	inactive	
FC(F)(F)C(F)(F)C(F)(F)C(F)(F)C(F)(F)C(F)(F)CC1CO1 (stereo not given)	inactive	
CCc1ccc(C(c2ccc(CC)cc2)C(Cl)Cl)cc1	inactive	
CC(C)(C)C(=O)CC(=O)C(F)(F)C(F)(F)C(F)(F)F	inactive	
FC(F)(F)C(F)(F)C(F)(F)C(F)(F)C(F)(F)C(F)(F)C(F)(F)I	inactive	
O=C(O)C=C(C(F)(F)F)C(F)(F)F	inactive	
C=CC(=O)OCC(F)(F)C(F)(F)C(F)(F)C(F)(F)COC(=O)C=C		20.2 µM (active) and 25.4 µM (active)
FC(F)(F)C(F)(F)C(F)(F)C(F)(F)C(F)(F)C(F)(F)CCS	inactive	
COC(=O)CCC(F)(F)C(F)(F)C(F)(F)C(F)(F)F	inactive	
